Results: PubChem BioAssay (EPA / NIEHS)
Calls of active or inactive are those of the source. The calls were made as follows: active = hit-call score of the fitted dose curve at least 0.9, where 1 is the maximum; inactive = score below 0.9.

Experiment: APR_HepG2_StressKinase_24hr: Apredica 24-hour HepG2 Assay for Stress Kinase (AID 2282922)
Conditions: HepG2 stress kinase (phospho-c-Jun) imaging, actives raise or lower the signal
Protocol: APR_HepG2_24hr is a cell-based, multiplexed-readout assay that uses HepG2, a human liver cell line, with measurements taken at 24 hours after chemical dosing in a 384-well plate.APR_HepG2_StressKinase_24hr is one of 10 assay component(s) measured or calculated from the APR_HepG2_24hr assay. It is designed to make measurements of enzyme activity, a form of enzyme reporter, as detected with fluorescence intensity signals by HCS Fluorescent Imaging technology.Data from the assay component APR_HepG2_StressKinase_24hr was analyzed into 1 assay endpoint. This assay endpoint, APR_HepG2_StressKinase_24hr, was analyzed with bidirectional fitting relative to DMSO as the negative control and baseline of activity. Using a type of enzyme reporter, measures of protein for gain or loss-of-signal activity can be used to understand the signaling at the pathway-level as they relate to the gene . Furthermore, this assay endpoint can be referred to as a primary readout, because this assay has produced multiple assay endpoints where this one serves a signaling function. To generalize the intended target to other relatable targets, this assay endpoint is annotated to the cell cycle intended target family, where the subfamily is stress response.
Cells were treated with dimethyl sulfoxide (DMSO) as a solvent control at a final concentration of 0.5% v/v or with compounds in DMSO with a resulting final DMSO concentration of 0.5% v/v. Compound treatment was done at concentrations of 0.39, 0.78, 1.56, 3.12, 6.24, 12.5, 25, 50, 100, and 200 uM in duplicate on each plate. Cells were treated with compounds for 1, 24, or 72 hr. Carbonyl […] m-chloro-phenylhydrazone (CCCP) and taxol were used as positive controls for mitochondrial function and cytoskeletal stability, respectively; DMSO served as the negative control for this experiment. Cells were fixed by the direct addition of 50 uL formaldehyde in Hank's Balanced Salt Solution (HBSS) to a final concentration of 3.7%. After incubation in the fixation medium for 30 min at room temperature (293-298 K), cells were rinsed twice with HBSS and treated with cell permeabilization buffer (16 uL of 0.5% Triton X-100) for 10 min at room temperature (293-298 K) before labeling. For mitochondrial membrane potential and mitochondrial measurements, pre-fixed cells were incubated with 50 uL of MitoTracker Red CMXRos (Invitrogen) at a concentration of 250 nM for 30 min before fixation. In the remaining cases, post-fixed cells were labeled by incubation with a multiplexed mixture of primary antibodies in HBSS for 60 min at room temperature (293-298 K) to detect immunoreactivity of c-Jun (1:500), phospho-histone H3 (1:100), phospho-histone H2A.x (1:200), p53 (1:400), alpha-tubulin (1:200) and Hoechst 33342 (2 ug/mL). Cells were labeled for multiplexed imaging on two separate plates: a) Hoechst 33342, MitoTracker Red, phospho-histone H3, and alpha-tubulin, and b) Hoechst 33342, phospho-histone H2A.x, and c-Jun. A final rinse with HBSS (50 uL) was performed before analysis. The primary and secondary antibodies for the proteins were phospho-histone H3 (rabbit anti-phospho-histone H3 and FITC-donkey anti-rabbit IgG), phospho-histone H2A.x (mouse anti-phospho-histone H2A.x and FITC-donkey anti-mouse IgG), c-Jun (rabbit anti-phospho-c-Jun and Cy3-donkey anti-rabbit IgG), p53 (sheep anti-p53 and Cy5-donkey anti-sheep IgG), alpha-tubulin (mouse anti-alpha-tubulin and Cy5-donkey anti-mouse IgG). These antibodies are available as the CellCiphr HepG2 assay kit (Millipore).Digital images of each well were captured using a Cellomics ArrayScan VTI (Thermo Scientific Cellomics) (0.8 NA objective, 0.63x optical coupler, and XF-93 filter set) at 20x magnification. The images were acquired using the autofocus feature of the ArrayScan instrument, which entails the following steps. First, the camera focuses on channel 1 (Hoechst 33342), where nuclei are identified. Second, a Z offset of 1 um is used for capturing mitochondria (MitoTracker Red). […]

outcome, inactive:
CC(C)=CCCC(C)CCO (stereo not given)
CNCc1ccc(NC(=O)c2c[nH]c3c2C(=O)CCC3)cc1
CCc1cc(SCc2sc(-c3ccc(C(F)(F)F)cc3)nc2CN2CCN(c3ccc(OC)cc3)CC2)ccc1OCC(=O)O
CCCCCCCCCCCCCCCO
Nc1nc2ncc(CNc3ccc(C(=O)N[C@@H](CCC(=O)O)C(=O)O)cc3)nc2c(=O)[nH]1
Fc1ccccc1[C@@H](F)COC1CCC(Nc2ncnc3[nH]ncc23)CC1 (stereo not given in full)
CCCCC(CC)COC(=O)CCCCCCCCC(=O)OCC(CC)CCCC (stereo not given)
CC(C)CCO
On1ccccc1=S
COCCOCCOCCOC
CC(C)=CCCC(C)=CC=O
Cn1c(=O)cc(Oc2ccc(F)cc2F)c2cnc(NCC(C)(C)O)nc21
COC(=O)c1ccccc1O
COc1ccc(/C=C/S(=O)(=O)NC(=O)c2ccc(C)cc2Cl)cc1
O=C(O)CCN(C1(C(=O)NO)CCCC1)S(=O)(=O)c1ccc(Oc2ccc(F)cc2)cc1
O=C1CCC(N2C(=O)c3ccccc3C2=O)C(=O)N1 (stereo not given)
CC[C@H]1OC(=O)[C@H](C)[C@@H](O[C@H]2C[C@@](C)(OC)[C@@H](O)[C@H](C)O2)[C@H](C)[C@@H](O[C@@H]2O[C@H](C)C[C@H](N(C)C)[C@H]2O)[C@](C)(O)C[C@@H](C)C(=O)[C@H](C)[C@@H](O)[C@]1(C)O
Nc1ccc(Nc2ccccc2)cc1
Cc1ccc(O)cc1
CCn1nc(Cc2ccccc2)cc1C1CCN(C[C@H]2C[C@H](N(C)[C@@H](C(=O)O)C(C)C)C[C@@H]2c2cccc(F)c2)CC1
CCOCCO
CC(=O)OC[C@H]1O[C@@](COC(C)=O)(O[C@H]2O[C@H](COC(C)=O)[C@@H](OC(C)=O)[C@H](OC(C)=O)[C@H]2OC(C)=O)[C@@H](OC(C)=O)[C@@H]1OC(C)=O
O=C(O)c1cccc(N(Cc2cccnc2)c2ccc(OC(F)F)c(OC(F)F)c2)c1
CC(C)=CCC/C(C)=C\CO
CCCC(=O)OCC
Cc1ccc(N)cc1O
CCCCC(CC)COC(=O)c1ccc(C(=O)OCC(CC)CCCC)cc1 (stereo not given)
CC(C)=CCC/C(C)=C/CO
Nc1cccc(N)c1
Cc1ccc(S(=O)(=O)O)cc1C
C1N2CN3CN1CN(C2)C3
O=C(NS(=O)(=O)/C=C/c1ccccc1)c1ccc(F)cc1Cl
CCOC(=O)CC(CC(=O)OCC)(OC(C)=O)C(=O)OCC
CC/C(=C\C(=N/O)C(N)=O)C(C)[N+](=O)[O-] (stereo not given)
COC(=O)c1c(Cl)c(Cl)c(C(=O)OC)c(Cl)c1Cl
O=C(O)CC(O)C(=O)O (stereo not given)
Cn1cnc([N+](=O)[O-])c1Sc1ncnc2nc[nH]c12
C[C@](N)(Cc1ccc(O)c(O)c1)C(=O)O
O=P(OC(CCl)CCl)(OC(CCl)CCl)OC(CCl)CCl

AC50, active:
Clc1nc(Cl)c(Cl)c(Cl)c1Cl 53.2 µM
